DUSP3 inh: VHR1 phosphatase inhibitors, primary screen, biochemical, absorbance, uHTS. Dual specificity protein phosphatase 3 (Homo sapiens), P51452. recombinant VHR phosphatase, pNPP absorbance. inhibition, % at 13.3 µM. actives 0.52% (n = 290,000). AID 1654, 2009; in the data active = inhibition above about 50%
Vc quorum ag: inducers of Vibrio cholerae quorum light production without autoinducers, primary screen, BH1578 luxS cqsA deficient, single point; V. cholerae BH1578 lux reporter, luminescence, 6 h; activation, % at 18.7 µM; actives 0.16% (n = 350,000); AID 588436, 2011; in the data active = activation mostly above about 9.7%, no sharp cut-off
PrPC surface inh: inhibitors of human cell surface prion protein PrPC, primary screen, cell-based, TR-FRET. AID 720596, 2013. Major prion protein (Homo sapiens), P04156. actives 0.43% (n = 370,000). inhibition, % at 13.8 µM. TR-FRET read-out; in the data active = inhibition above about 24%
CCHFV vOTU inh: CCHFV vOTU protease inhibitors, primary screen, biochemical, Pep-AMC substrate, fluorescence | actives 0.55% (n = 370,000) | Crimean-Congo hemorrhagic fever virus L polyprotein viral ovarian tumor (vOTU) protease … | inhibition, % at 11.5 µM | AID 651958, 2012; in the data active = inhibition above about 30%
TcdB inh: TcdB glycohydrolase inhibitors, primary screen, biochemical, single point, plate reader; Toxin B (Clostridioides difficile), P18177; TcdB glycohydrolase enzymatic assay; inhibition, % at 9.99 µM; actives 0.24% (n = 350,000); in the data active = inhibition above about 10%
PriA SSB inh: inhibitors of Klebsiella pneumoniae PriA binding to SSB C-terminal tail, primary screen, biochemical, AlphaScreen; inhibition, % at 33 µM; AlphaScreen SSBct-PriA binding, biotinylated peptide; actives 0.6% (n = 430,000); PriA–SSB C-terminal tail interaction (Klebsiella pneumoniae); in the data active = inhibition mostly above about 37%, no sharp cut-off; inactive = mostly below about 20%
PrPC confirm: confirmation of inhibitors of cell surface human prion protein, confirmation, cell-based, TR-FRET; shares compounds with PrPC surface inh; cell surface PrPC level; inhibition, % at 13.8 µM; actives 65% (n = 1,500); AID 743200, 2013; in the data active = inhibition above about 25%
LD9 cytotox: cytotoxicity in LD9 cells, cytotoxicity control for cell surface PrPc inhibitor project, cell-based, luminescence, high throughput. actives 29% (n = 1,500). luminescence viability. AID 743201, 2013. shares compounds with PrPC surface inh. inhibition, % at 13.8 µM; in the data active = inhibition above about 9.5%
Large screens that a line does not name were inactive (follow-up assays come after a bar, where shown). Only some compounds are listed: those with a hit (about 1.5% of all), similar ones and a draw of the others.

COc1ccc(NC(=O)c2cc(S(=O)(=O)N(C)C)ccc2N2CCCC2)cc1Cl	PrPC surface inh 24 | PrPC confirm inactive | LD9 cytotox inactive
Cc1cc(C)cc(N(CC(=O)Nc2c(C)cc(C)cc2C)C2=NC3CS(=O)(=O)CC3S2)c1 (centres undefined)	none (no result: DUSP3 inh, Vc quorum ag, PrPC surface inh, CCHFV vOTU inh, TcdB inh)
COc1ccc(Cl)cc1N/C(N)=N/c1nc(CSc2ccc(C)cc2)cc(=O)[nH]1	none (no result: TcdB inh, PriA SSB inh)
CCOc1ccc(C(CC(=O)O)NC(=O)c2sc3ccccc3c2Cl)cc1 (centres undefined)	none
C=C1C(=O)O[C@@H]2C[C@@H](C)[C@@H]3C=CC(=O)[C@@]3(C)[C@@H](OC(C)=O)[C@H]12	PrPC surface inh 95 (no result: Vc quorum ag) | PrPC confirm 104 | LD9 cytotox 34
CCOc1cc(NC(=S)NCC2CCCO2)c(OCC)cc1NC(=O)c1ccc(C)cc1 (centres undefined)	none (no result: TcdB inh)
CN(C)S(=O)(=O)Oc1cccc(C(=O)Nc2cccc(Cl)c2)c1	PrPC surface inh 24 (no result: TcdB inh) | PrPC confirm inactive | LD9 cytotox 20
NC(COc1ncn(-c2ccccc2)n1)=NS(=O)(=O)c1ccccc1	none (no result: DUSP3 inh, Vc quorum ag, PrPC surface inh, CCHFV vOTU inh, TcdB inh)
NCCc1nc(-c2ccccn2)no1	none (no result: DUSP3 inh, Vc quorum ag, PrPC surface inh, CCHFV vOTU inh, TcdB inh)
CC(C)(C)[S@@](=O)N1Cc2cc(C(=O)N3CCc4ccccc4C3)nc(-c3cccc(-c4cccnc4)c3)c2[C@H]1CCO	none (no result: DUSP3 inh, Vc quorum ag, PrPC surface inh, CCHFV vOTU inh, PriA SSB inh)
CCCN(c1ccc(OCC)cc1)S(=O)(=O)c1ccc2c(c1)NC(=O)CO2	PrPC surface inh 55 | PrPC confirm 56 | LD9 cytotox inactive
CCOc1cc(C2Nc3ccccc3C(=O)N2c2ccccc2)c(Br)cc1OCC(=O)O (centres undefined)	PrPC surface inh 93 (no result: TcdB inh) | PrPC confirm 63 | LD9 cytotox inactive
O=C(O)c1cc(-c2cccnc2)on1	none (no result: DUSP3 inh, Vc quorum ag, PrPC surface inh, CCHFV vOTU inh, TcdB inh)
CCN(CC)c1ccc(C(=C2C=CC(=[N+](CC)CC)C=C2)c2ccccc2)cc1	PrPC surface inh 85 (no result: DUSP3 inh) | PrPC confirm 90 | LD9 cytotox 99
CC(C)c1ccccc1-n1c(SCC(=O)N2CCc3ccccc3C2)nc2ccccc2c1=O	PrPC surface inh 34 | PrPC confirm 36 | LD9 cytotox 35
Cc1ccc(NC(=O)c2cc(S(=O)(=O)N(C)C)ccc2N2CCCC2)cc1S(=O)(=O)N(C)C	PrPC surface inh 44 (no result: DUSP3 inh) | PrPC confirm 37 | LD9 cytotox inactive
CC(=O)Nc1ccc(NC2=CC(=O)CC(C)(C)C2)cc1	none (no result: TcdB inh)
CCCC(=O)NCC(=O)Nc1c(C)nc(N(C)C)nc1C	none (no result: DUSP3 inh, Vc quorum ag, PrPC surface inh, CCHFV vOTU inh, TcdB inh)
CC(C)CCN1C(=O)CCc2cc(NC(=O)Cc3ccc(Cl)cc3)ccc21	none (no result: DUSP3 inh, Vc quorum ag, PrPC surface inh, CCHFV vOTU inh, TcdB inh)
O=C(Nc1ccccc1Oc1ccccc1)c1cnccn1	none (no result: TcdB inh)
CCC(=O)Nc1ccc(S(=O)(=O)N2CCN(c3cc(C4CC4)ncn3)CC2)cc1	none (no result: DUSP3 inh, Vc quorum ag, PrPC surface inh, CCHFV vOTU inh, TcdB inh)
Cn1c2ccccc2c2cc(/C=N/NC(=O)c3ccccc3F)ccc21	PrPC surface inh 47 (no result: PriA SSB inh) | PrPC confirm inactive | LD9 cytotox inactive
COc1cccc(NC(=O)CSc2nnc(Cc3ccc(C)cc3)c(=O)n2N)c1	none (no result: DUSP3 inh)
CC(C)Sc1nc(N)nc(-c2cccs2)c1C#N	PrPC surface inh 30 (no result: TcdB inh) | PrPC confirm 41 | LD9 cytotox inactive
COc1ccc(Cl)cc1NC(=O)NCCc1csc2nc(-c3ccccc3F)nn12	none (no result: DUSP3 inh, Vc quorum ag, PrPC surface inh, CCHFV vOTU inh, TcdB inh)
CC(=O)NC(c1ccc(Cl)cc1)c1ccc2cccnc2c1O (centres undefined)	PrPC surface inh 40 (no result: DUSP3 inh) | PrPC confirm 35 | LD9 cytotox 33
O=C(CCNC(=O)c1ccc(Br)cc1)NCc1ccco1	none (no result: DUSP3 inh)
NC(N)=N/N=C/c1cn(-c2ccccc2)nc1-c1cccs1	PrPC surface inh 27 (no result: PriA SSB inh) | PrPC confirm inactive | LD9 cytotox 60

Bioassay records from PubChem BioAssay.
